Data published in the supplement of paper PMC11732987, “Enantioselective OTUD7B fragment discovery through chemoproteomics screening and high-throughput optimisation” (Communications Chemistry, 2025).

What was measured:
Assay in all cases: log2 ratio of Biotin-Ahx-Ub-VS probe labelling (fragment/DMSO); higher = less target engagement (more negative = stronger competition), active = hit call of the paper (q ≤ 0.05, log2 ratio ≤ -1)
Settings in all cases: compound concentration: 200 uM; treatment time: 3 h
[1] = target: USP34 (UniProt Q70CQ2)
How it was run: (§1)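 The table lists average log2 ratios of fragment over vehicle, from an unpaired t-test on global-median-normalised Spectronaut label-free quantities. Proteins with ≥2 unique peptides were used. Samples were HEK293T lysate (495 µg) treated in triplicate with fragment at 200 µM or vehicle for 3 h, then with Biotin-Ahx-Ub-VS (0.5 µM final) for 1 h, with labelled DUBs NeutrAvidin-enriched and run by diaPASEF LC-MS/MS.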

[2] = target: T1, USP36 (UniProt Q9P275)
T1 sequence (whole entry): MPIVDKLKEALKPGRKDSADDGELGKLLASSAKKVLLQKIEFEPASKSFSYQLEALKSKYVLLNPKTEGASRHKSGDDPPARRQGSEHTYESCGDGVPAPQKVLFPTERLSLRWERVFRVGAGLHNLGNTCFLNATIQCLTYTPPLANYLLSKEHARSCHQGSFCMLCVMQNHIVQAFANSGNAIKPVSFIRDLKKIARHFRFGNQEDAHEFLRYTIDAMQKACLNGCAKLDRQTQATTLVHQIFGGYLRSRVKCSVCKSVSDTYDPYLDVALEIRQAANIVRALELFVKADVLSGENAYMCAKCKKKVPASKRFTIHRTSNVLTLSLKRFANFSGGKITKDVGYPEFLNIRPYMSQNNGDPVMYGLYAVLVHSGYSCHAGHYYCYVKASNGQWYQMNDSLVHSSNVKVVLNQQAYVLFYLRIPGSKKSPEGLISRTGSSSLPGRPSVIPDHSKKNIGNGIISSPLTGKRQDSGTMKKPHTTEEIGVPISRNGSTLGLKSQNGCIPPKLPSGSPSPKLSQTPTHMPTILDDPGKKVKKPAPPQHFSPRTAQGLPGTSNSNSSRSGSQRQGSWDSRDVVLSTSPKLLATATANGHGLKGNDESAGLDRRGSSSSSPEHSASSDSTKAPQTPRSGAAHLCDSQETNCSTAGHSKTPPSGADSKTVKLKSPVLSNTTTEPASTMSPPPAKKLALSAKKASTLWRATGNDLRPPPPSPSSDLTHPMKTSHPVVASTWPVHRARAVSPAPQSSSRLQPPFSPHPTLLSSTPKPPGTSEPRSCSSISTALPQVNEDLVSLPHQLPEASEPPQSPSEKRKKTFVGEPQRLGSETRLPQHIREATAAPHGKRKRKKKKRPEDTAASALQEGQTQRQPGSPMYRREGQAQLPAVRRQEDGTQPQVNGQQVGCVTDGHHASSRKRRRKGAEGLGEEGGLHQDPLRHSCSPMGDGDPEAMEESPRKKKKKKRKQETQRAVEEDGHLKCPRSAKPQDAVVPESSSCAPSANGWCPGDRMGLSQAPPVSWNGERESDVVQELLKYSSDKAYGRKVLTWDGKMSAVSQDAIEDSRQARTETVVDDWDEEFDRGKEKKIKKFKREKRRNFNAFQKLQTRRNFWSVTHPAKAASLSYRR
How it was run: as §1

[3] = target: T2, USP38 (UniProt Q8NB14)
T2 sequence (whole entry): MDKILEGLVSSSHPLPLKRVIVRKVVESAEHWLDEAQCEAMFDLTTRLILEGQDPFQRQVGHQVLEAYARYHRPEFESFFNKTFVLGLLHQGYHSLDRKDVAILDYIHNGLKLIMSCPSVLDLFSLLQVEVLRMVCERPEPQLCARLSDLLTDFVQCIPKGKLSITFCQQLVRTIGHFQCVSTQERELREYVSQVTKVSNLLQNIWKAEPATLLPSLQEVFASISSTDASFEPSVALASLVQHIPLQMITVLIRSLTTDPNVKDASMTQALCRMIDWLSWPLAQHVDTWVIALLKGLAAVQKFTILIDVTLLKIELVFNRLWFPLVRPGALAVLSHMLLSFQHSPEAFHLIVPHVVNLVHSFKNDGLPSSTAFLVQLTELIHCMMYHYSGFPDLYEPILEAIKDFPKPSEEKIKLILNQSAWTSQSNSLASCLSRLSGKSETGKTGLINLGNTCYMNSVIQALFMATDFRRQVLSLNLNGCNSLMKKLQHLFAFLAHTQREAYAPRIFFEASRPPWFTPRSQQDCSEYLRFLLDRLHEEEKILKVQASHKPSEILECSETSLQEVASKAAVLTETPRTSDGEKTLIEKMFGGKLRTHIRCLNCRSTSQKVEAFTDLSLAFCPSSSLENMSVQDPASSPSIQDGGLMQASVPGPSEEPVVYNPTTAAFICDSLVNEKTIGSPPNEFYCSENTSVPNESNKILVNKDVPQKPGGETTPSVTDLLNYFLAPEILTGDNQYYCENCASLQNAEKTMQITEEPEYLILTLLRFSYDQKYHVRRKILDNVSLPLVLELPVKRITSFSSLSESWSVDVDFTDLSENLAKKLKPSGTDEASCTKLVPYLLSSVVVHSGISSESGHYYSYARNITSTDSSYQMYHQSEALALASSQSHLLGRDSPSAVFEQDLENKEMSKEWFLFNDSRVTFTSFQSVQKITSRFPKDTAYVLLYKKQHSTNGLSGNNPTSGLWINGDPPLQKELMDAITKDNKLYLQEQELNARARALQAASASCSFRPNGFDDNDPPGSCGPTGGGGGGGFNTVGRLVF
How it was run: as §1

[4] = target: T3, USP39 (UniProt Q53GS9)
T3 sequence (whole entry): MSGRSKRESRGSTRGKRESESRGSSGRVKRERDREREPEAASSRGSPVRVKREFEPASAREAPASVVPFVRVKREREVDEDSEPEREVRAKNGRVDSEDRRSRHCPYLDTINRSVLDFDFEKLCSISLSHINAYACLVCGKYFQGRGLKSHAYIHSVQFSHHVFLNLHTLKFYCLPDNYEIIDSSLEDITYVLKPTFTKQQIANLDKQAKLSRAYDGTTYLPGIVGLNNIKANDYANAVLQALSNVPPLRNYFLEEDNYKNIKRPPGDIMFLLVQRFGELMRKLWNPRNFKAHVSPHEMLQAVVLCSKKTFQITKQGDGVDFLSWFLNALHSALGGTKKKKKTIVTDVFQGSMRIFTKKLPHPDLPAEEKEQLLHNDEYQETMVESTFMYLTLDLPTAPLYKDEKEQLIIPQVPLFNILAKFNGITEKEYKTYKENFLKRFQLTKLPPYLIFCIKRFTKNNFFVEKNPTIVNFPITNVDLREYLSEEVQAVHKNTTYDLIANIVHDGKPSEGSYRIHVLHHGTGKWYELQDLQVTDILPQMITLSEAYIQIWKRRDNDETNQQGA
How it was run: as §1

[5] = target: T4, USP4 (UniProt Q13107)
T4 sequence (whole entry): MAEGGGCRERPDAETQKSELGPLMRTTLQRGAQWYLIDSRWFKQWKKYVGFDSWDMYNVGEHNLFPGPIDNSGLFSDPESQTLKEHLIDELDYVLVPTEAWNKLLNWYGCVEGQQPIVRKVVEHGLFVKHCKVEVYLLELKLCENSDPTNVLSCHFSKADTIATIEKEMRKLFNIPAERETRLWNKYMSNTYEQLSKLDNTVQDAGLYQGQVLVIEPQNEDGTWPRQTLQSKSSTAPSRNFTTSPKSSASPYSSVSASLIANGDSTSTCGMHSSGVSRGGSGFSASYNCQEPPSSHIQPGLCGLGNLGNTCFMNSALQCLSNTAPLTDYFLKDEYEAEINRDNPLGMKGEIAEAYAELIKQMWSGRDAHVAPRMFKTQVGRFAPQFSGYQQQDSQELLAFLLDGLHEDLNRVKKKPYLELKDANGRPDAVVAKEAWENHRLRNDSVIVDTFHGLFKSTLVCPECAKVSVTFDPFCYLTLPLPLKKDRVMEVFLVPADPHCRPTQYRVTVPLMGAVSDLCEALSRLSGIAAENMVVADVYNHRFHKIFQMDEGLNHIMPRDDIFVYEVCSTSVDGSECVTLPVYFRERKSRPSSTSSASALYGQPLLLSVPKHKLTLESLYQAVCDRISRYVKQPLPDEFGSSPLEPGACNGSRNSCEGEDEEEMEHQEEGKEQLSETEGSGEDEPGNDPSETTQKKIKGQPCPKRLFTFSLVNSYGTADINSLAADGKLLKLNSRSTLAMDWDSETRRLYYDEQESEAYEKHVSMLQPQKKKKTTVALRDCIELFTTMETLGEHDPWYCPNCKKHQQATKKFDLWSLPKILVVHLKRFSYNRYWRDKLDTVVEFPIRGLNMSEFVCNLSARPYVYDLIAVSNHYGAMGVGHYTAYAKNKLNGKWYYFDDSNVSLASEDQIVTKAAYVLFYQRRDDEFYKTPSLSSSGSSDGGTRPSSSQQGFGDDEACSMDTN
How it was run: as §1

Measured: log2 ratio of Biotin-Ahx-Ub-VS probe labelling

Chain of USP34 (Q70CQ2 whole entry, the tested form may be a part): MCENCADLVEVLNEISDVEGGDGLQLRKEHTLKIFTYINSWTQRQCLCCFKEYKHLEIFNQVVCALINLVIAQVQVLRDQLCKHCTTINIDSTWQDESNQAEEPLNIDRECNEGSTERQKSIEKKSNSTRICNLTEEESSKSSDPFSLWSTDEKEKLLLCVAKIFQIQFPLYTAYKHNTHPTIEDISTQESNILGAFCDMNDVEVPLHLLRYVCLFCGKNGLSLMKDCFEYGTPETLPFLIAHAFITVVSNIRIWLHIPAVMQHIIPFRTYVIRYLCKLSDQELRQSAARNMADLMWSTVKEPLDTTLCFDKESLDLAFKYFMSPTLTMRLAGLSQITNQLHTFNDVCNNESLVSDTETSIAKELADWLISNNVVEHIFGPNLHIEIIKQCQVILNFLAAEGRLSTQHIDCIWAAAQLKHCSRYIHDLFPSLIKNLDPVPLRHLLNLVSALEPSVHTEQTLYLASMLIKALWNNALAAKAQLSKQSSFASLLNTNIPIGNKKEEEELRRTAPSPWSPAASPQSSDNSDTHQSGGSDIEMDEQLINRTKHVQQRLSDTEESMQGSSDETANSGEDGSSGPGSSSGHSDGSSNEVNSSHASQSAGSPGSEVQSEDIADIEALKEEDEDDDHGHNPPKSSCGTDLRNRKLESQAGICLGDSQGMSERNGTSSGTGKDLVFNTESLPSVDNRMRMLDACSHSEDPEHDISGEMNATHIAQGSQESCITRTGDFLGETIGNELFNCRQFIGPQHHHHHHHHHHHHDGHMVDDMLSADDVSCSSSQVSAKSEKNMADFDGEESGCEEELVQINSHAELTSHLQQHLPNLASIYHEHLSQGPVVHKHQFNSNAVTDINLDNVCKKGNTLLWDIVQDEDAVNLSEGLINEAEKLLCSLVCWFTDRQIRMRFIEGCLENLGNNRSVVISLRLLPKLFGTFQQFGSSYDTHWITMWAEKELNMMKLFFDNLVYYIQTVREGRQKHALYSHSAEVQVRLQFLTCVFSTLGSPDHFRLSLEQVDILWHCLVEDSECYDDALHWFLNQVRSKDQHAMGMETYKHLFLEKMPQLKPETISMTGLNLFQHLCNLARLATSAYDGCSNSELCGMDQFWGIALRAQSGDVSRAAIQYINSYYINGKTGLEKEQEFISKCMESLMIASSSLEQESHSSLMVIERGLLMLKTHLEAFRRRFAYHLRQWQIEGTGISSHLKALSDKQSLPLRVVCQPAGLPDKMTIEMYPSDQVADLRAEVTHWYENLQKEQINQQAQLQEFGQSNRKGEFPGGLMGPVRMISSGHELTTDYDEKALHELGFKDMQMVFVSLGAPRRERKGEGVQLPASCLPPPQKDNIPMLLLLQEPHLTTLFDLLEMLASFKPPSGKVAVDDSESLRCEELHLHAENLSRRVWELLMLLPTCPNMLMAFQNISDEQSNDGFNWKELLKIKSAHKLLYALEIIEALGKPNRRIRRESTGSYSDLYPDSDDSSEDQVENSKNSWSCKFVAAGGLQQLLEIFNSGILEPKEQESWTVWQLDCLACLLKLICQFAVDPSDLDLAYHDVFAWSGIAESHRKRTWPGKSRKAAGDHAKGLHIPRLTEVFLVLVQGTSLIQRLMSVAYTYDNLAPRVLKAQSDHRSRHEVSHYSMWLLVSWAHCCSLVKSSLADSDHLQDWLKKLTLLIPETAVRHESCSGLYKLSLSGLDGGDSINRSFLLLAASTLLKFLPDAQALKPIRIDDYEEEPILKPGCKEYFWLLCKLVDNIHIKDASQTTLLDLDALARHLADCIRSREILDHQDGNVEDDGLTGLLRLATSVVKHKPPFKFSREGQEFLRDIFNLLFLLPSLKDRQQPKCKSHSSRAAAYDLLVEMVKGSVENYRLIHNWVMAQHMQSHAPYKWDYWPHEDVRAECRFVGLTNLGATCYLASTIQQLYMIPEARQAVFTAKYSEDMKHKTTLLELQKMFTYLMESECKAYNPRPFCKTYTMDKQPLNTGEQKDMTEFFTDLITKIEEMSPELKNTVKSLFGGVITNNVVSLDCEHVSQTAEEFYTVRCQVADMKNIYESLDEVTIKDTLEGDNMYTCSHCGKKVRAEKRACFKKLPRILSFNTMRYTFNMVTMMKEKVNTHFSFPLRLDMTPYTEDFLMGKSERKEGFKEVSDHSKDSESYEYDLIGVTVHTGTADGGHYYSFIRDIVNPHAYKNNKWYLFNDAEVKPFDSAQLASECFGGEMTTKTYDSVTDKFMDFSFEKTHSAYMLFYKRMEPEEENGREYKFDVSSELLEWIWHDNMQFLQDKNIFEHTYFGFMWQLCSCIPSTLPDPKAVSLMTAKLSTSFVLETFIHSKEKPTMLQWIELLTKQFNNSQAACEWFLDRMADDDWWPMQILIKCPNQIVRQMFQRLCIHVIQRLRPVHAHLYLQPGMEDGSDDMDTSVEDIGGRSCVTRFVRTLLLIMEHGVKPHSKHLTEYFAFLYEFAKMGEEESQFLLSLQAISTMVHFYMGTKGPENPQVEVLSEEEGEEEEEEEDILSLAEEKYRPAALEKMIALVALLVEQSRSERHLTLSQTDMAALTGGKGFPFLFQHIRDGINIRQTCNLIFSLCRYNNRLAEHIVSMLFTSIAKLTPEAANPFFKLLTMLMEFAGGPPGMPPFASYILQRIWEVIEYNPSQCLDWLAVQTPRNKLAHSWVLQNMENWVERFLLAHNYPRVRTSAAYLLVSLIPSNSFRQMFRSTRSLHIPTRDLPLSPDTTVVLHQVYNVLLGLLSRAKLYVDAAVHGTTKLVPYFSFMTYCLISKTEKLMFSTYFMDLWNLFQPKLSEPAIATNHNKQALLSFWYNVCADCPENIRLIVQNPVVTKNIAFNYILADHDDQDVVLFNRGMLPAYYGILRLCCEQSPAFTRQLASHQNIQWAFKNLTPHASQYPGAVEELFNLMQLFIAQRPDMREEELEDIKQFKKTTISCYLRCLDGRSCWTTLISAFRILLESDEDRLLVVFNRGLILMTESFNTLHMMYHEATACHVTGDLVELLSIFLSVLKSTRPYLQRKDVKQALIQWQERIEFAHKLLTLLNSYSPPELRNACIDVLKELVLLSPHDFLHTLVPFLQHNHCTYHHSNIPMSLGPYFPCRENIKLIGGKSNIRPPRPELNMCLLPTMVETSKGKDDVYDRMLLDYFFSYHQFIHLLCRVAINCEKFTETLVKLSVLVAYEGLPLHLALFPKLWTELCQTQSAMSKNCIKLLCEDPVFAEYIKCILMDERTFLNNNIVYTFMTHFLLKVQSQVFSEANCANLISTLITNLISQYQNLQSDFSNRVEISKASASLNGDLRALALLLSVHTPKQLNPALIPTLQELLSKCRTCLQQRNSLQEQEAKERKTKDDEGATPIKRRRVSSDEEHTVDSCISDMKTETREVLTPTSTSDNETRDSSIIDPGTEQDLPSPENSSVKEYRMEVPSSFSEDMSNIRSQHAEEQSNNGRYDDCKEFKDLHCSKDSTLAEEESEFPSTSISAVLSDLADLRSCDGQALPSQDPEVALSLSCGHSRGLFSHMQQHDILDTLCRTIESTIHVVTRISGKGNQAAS

Cl.O=C(CCl)NCCN1CCc2ccccc21
inactive: [1] -0.536 | [2] -0.231 | [3] -0.723 | [4] 0.178 | [5] -0.666
